Data from PubChem BioAssay AID1345085 (National Center for Advancing Translational Sciences (NCATS), 2018).
Records with an inconclusive call do not appear. Entries that show only a call come without a potency. A number with no mark means an inactive call. Active and inactive are the calls of the source. Calls come from the whole dose curve; as a rule, active = well fitted cell-killing curve with a large enough effect; inconclusive = small, poorly fitted or top-dose-only effect, or effect the other way; inactive = no such curve, though single readings can be large or run the other way.

Tested on: SW626
Test: Confirmatory qHTS for gynecologic anti-cancer compounds from libraries of approved drugs and bioactive compounds; note: nearly all actives have a fitted effect of over 55% in size
Conditions: gynecologic cancer cell panel viability, ATPlite luminescence, 48 h; series mostly up to 57.6 µM
In short: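 Cells (1,000/well) plated 16 h, then exposed 48 h at 37 °C to 11 concentrations (1:3) from 57.5 uM to 0.977 nM. Viability by ATPlite luminescence after 15 min; IC50 derived, with HEK 293T used for selectivity index.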
Potency is the fitted concentration of half-maximal effect.

Row | SMILES | activity change, negative = viability loss | Potency
1 | CC(=O)O[C@H]1C(=O)[C@@]2(C)[C@H]([C@H](OC(=O)c3ccccc3)[C@]3(O)C[C@H](OC(=O)[C@H](O)[C@@H](NC(=O)c4ccccc4)c4ccccc4)C(C)=C1C3(C)C)[C@]1(OC(C)=O)CO[C@@H]1C[C@@H]2O | -9.14% [at 10.7 µM] | –
2 | CC(C)C[C@H](NC(=O)[C@H](Cc1ccccc1)NC(=O)c1cnccn1)B(O)O | – | 0.0137 µM (active)
3 | C[C@@H](Oc1cc(-c2cnn(C3CCNCC3)c2)cnc1N)c1c(Cl)ccc(F)c1Cl | – | 21.7 µM (active)
4 | CCOc1ccc(Nc2nc(-c3c(C)nc4ccccn34)cs2)cc1 | – | inactive
5 | CC(C)n1nc(-c2cc3cc(O)ccc3[nH]2)c2c(N)ncnc21 | – | 7.69 µM (active)
6 | FC(F)(F)c1ccc(/C=C/c2nc(COc3ccc(CCCCn4ccnn4)cc3)co2)cc1 | – | inactive
7 | Cc1nc(NC(=O)N2CCCC2C(N)=O)sc1-c1csc(C(C)(C)C)n1 (centres undefined) | – | inactive
8 | Cc1ccc(C(=O)N(CCCN)C(c2oc3cc(Cl)ccc3c(=O)c2Cc2ccccc2)C(C)C)cc1 (centres undefined) | – | 24.3 µM (active)
9 | Cc1cc(C(=O)N2CCN(c3cccc(Cl)c3)CC2)n(-c2ccccc2)n1 | – | inactive
10 | Nc1ccccc1NC(=O)c1ccc(CNC(=O)OCc2cccnc2)cc1 | – | 3.06 µM (active)
11 | CC(C)Oc1ccc2c(=O)c(-c3ccccc3)coc2c1 | – | 21.7 µM (active)
12 | O=c1cc(CN2CCOCC2)occ1OCCCCCSc1ccnc2cc(C(F)(F)F)ccc12 | – | inactive
13 | CC(C)Oc1ccc(C(=O)NC(CNC(=O)CN(C)C)Cc2ccc(-c3cn4cccc(C(C)O)c4n3)cc2)cc1Cl (centres undefined) | – | inactive
14 | COc1ccc2c(c1)c(CC(=O)O)c(C)n2C(=O)c1ccc(Cl)cc1 | – | inactive
15 | CC[C@@]1(O)C(=O)OCc2c1cc1n(c2=O)Cc2cc3cc(O)ccc3nc2-1 | – | 0.217 µM (active)
16 | CCCCN(CCCC)CC(O)c1cc(Cl)cc2c1-c1ccc(Cl)cc1/C2=C/c1ccc(Cl)cc1 (centres undefined) | – | inactive
17 | O=C1NC(=O)C(c2cnc3ccccn23)=C1c1cn2c3c(cccc13)CN(C(=O)N1CCOCC1)CC2 | – | inactive
18 | COc1c(C)c2c(c(O)c1C/C=C(\C)CCC(=O)O)C(=O)OC2 | – | inactive
19 | CC(C)n1c(/C=C/[C@@H](O)C[C@@H](O)CC(=O)O)c(-c2ccc(F)cc2)c2ccccc21 | – | 1.37 µM (active)
